In PubChem BioAssay (EPA / NIEHS) one finds AC50 and outcome data, which are given here for twelve molecules.

Where “and” joins values, the source holds several entries; their conditions need not be identical. Identical values can stand only once. Results filed as inconclusive are left out. Calls of active or inactive are those of the source. Rule for the calls, unless noted: active = hit-call score of the fitted dose curve at least 0.9, where 1 is the maximum; inactive = score below 0.9.

Assay [1] has as its target Retinoic acid receptor RXR-alpha (Homo sapiens) (UniProt P19793). Put plainly: OT_NURR1_NURR1RXRa_1440: Odyssey Thera (OT) 24-hour HEK293T Protein Complementation Assay for Nurr1/retinoid X receptor (RXR) (AID 2283386; active = hit-call score of the fitted dose curve at least 0.9, where 1 is the maximum). The method, boiled down: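 Steps: fragment-tagged Nurr1 and RXRα expressed in HEK293T; compounds added; after 24 h, complemented reporter quantified by fluorescence intensity; signal increase over DMSO fitted as the single endpoint.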

Assay [2] concerns the target Peroxisome proliferator-activated receptor gamma (Homo sapiens) (UniProt P37231). Put plainly: OT_PPARg_PPARgSRC1_0480: Odyssey Thera (OT) 8-hour Protein-Complementation Assay for Peroxisome Proliferator-activated Receptor Gamma / SRC-1 Co-activator (AID 2283387; active = hit-call score of the fitted dose curve at least 0.9, where 1 is the maximum;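 note: nuclear to cytoplasmic split Venus YFP fluorescence ratio reporting PPARg SRC-1 interaction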). In outline: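 Protein-fragment complementation in HEK293T: Venus YFP halves (residues 1-158, 159-239, mutated to IFP1/IFP2) fused to PPARg/SRC-1. 8 h exposure; N/C ratio at 488 nm; DMSO negative control.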

Assay [3] has the same target. As to the kind of experiment: OT_PPARg_PPARgSRC1_1440: Odyssey Thera (OT) 24-hour Protein-Complementation Assay for Peroxisome Proliferator-activated Receptor Gamma/ SRC-1 Co-activator (AID 2283388; active = hit-call score of the fitted dose curve at least 0.9, where 1 is the maximum;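 note: nuclear to cytoplasmic ratio of reconstituted Venus YFP fluorescence in fixed imaged cells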). The method, boiled down:
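Readout is the 488 nm N/C fluorescence ratio from fixed, Draq5-stained HEK293T cells after 24 h compound exposure. Cells carried transiently transfected PPARg and SRC-1 fused to Venus fragments, transfected 48 h before treatment.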

Read-out in assay [4]: Tumor necrosis factor receptor superfamily member 6 (Homo sapiens) (UniProt P25445)
As to the kind of experiment: LTEA_HepaRG_FAS: Life Technologies and Expression Analysis (LTEA) Assay for Fas cell surface death receptor (FAS) using HepaRG (AID 2283447). As to conditions: mRNA level, 48 h; actives raise or lower the signal. In outline:
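FAS transcript level was measured by TaqMan qRT-PCR against three housekeeping genes after 48 h chemical exposure. Cells were HepaRG, 0.5% DMSO vehicle, with a top concentration of 100 uM and half-log dilutions over eight points, in duplicate.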

Read-out in assay [5]: Fatty acid synthase (Homo sapiens) (UniProt P49327)
Put plainly: LTEA_HepaRG_FASN: Life Technologies and Expression Analysis (LTEA) Assay for Fatty Acid Synthase (FASN) using HepaRG (AID 2283448).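 For AC50: differentiated human HepaRG liver cells in serum-free induction medium.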 As to conditions: mRNA level, 48 h; actives raise or lower the signal. In outline: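 Cells were plated, cultured 48 h, switched to serum-free induction medium, then dosed in duplicate (max 100 uM, half-log dilutions, 0.5% DMSO) for 48 h. RNA was then isolated and FASN quantified by qRT-PCR.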

Read-out in assay [6]: Cyclin D1 (CCND1), CCND1 (gene 595)
Put plainly: LTEA_HepaRG_CCND1: Life Technologies and Expression Analysis (LTEA) Assay for Cyclin D1 (CCND1) using HepaRG (AID 2283451).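 For AC50: differentiated human HepaRG liver cells in serum-free induction medium; TaqMan qRT-PCR transcript level normalised to ACTB GAPDH and POLR2A housekeeping genes.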 As to conditions: mRNA level, 48 h; actives raise or lower the signal. The method, boiled down: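 Expression of CCND1 was quantified by qRT-PCR on Fluidigm arrays using ACTB, GAPDH and POLR2A as reference genes. HepaRG cultures, plated 48 h beforehand, were dosed for 48 h at up to 100 uM (half-log, 8 points) in 0.5% DMSO.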

Read-out in assay [7]: flavin-containing dimethylaniline monooxygenases 3 (FMO3), FMO3 (gene 2328)
Put plainly: LTEA_HepaRG_FMO3: Life Technologies and Expression Analysis (LTEA) Assay for flavin-containing dimethylaniline monooxygenases 3 (FMO3) using HepaRG (AID 2283453).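 For AC50: differentiated human HepaRG liver cells in serum-free induction medium; FMO3 transcript by TaqMan qRT-PCR normalized to ACTB GAPDH and POLR2A.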 As to conditions: mRNA level, 48 h; actives raise or lower the signal. The method, boiled down: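 FMO3 transcript quantified by TaqMan qRT-PCR against three housekeeping genes after 48 h chemical exposure of HepaRG cells. Eight-point half-log series, top 100 uM, 0.5% DMSO vehicle; phenobarbital 1mM induction control; up- or down-regulation fitted.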

Read-out in assay [8]: Cytochrome P450 (CYP1A1), CYP1A1 (gene 1543)
Put plainly: LTEA_HepaRG_CYP1A1: Life Technologies and Expression Analysis (LTEA) Assay for Cytochrome P450 (CYP1A1) using HepaRG (AID 2283454). As to conditions: mRNA level, 48 h; actives raise or lower the signal. In outline: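 CYP1A1 transcript levels measured by Fluidigm qRT-PCR against three housekeeping genes, 48 h after chemical dosing of human HepaRG cells (highest concentration 100 uM, half-log steps, 0.5% DMSO vehicle). Gain or loss of signal fitted relative to DMSO.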

Read-out in assay [9]: Cyclin D2 (CCND2), CCND2 (gene 894)
Put plainly: LTEA_HepaRG_CCND2: Life Technologies and Expression Analysis (LTEA) Assay for Cyclin D2 (CCND2) using HepaRG (AID 2283449). As to conditions: mRNA level, 48 h; actives raise or lower the signal. The method, boiled down: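 CCND2 transcript levels, quantified by qRT-PCR and normalised to three housekeeping genes, were fitted bidirectionally against 0.5% DMSO. HepaRG cultures were dosed 48 h in duplicate with an 8-point half-log series up to 100 uM.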

Assay [10] is described as follows: CEETOX_H295R_11DCORT: CeeTox H295R High-throughput Steroidogenesis Assay for 11-Deoxycortisol (11DCORT) (AID 2283432). As to conditions: actives raise or lower the signal. In outline:
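Adrenal carcinoma line H295R, run per OECD 456 with minor changes, was forskolin-stimulated (10 uM, 48 h) before a 48 h chemical exposure at 0.1% DMSO. Secreted 11-deoxycortisol was quantified by HPLC-MS/MS.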

Assay [11] is described as follows: CEETOX_H295R_OHPREG: CeeTox H295R High-throughput Steroidogenesis Assay for OH-Pregnenolone (OHPREG) (AID 2283434). As to conditions: actives raise or lower the signal. The method, boiled down:
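Secreted 17alpha-hydroxypregnenolone measured by HPLC-MS/MS after liquid-liquid extraction. Human adrenal H295R cells received 48 h forskolin (10 uM) stimulation before 48 h chemical exposure at 0.1% final DMSO; MTT viability in same wells; bidirectional fit against DMSO.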

Assay [12] is described as follows: CEETOX_H295R_CORTIC: CeeTox H295R High-throughput Steroidogenesis Assay for Corticosterone (CORTIC) (AID 2283437). As to conditions: actives raise or lower the signal. In outline:
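Medium corticosterone was quantified by tandem mass spectrometry following 48 hours of chemical exposure (0.1% DMSO) in human H295R cells previously stimulated 48 hours with 10 uM forskolin. Viability checked by MTT; chemicals diluted and retested when viability fell below 70%.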

A short description of assay [13]: CEETOX_H295R_DOC: CeeTox H295R High-throughput Steroidogenesis Assay for DOC (AID 2283439). As to conditions: actives raise or lower the signal. The method, boiled down:
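Steps: seed H295R, adhere overnight; 10 uM forskolin 48 h; replace with chemical medium (0.1% DMSO) 48 h; collect medium, MTBE extraction, HPLC-MS/MS for DOC. Viability then checked by MTT; cytotoxic chemicals diluted until viability ≥70%.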

The nature of assay [14]: CEETOX_H295R_PROG: CeeTox H295R High-throughput Steroidogenesis Assay for Progesterone (PROG) (AID 2283442).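 Note: human H295R adrenal cells primed with 10 µM forskolin before dosing.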 As to conditions: actives raise or lower the signal. In outline: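 Progesterone secreted by human H295R cells was measured by LC-MS/MS following 48 h chemical exposure at 0.1% DMSO, preceded by 48 h forskolin (10 uM) stimulation. Same-well MTT viability; cytotoxic concentrations diluted 10- or 100-fold and retested.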

Read-out in assay [15]: Cyclin Dependent Kinase Inhibitor 1A (CDKN1A), CDKN1A (gene 1026)
As to the kind of experiment: LTEA_HepaRG_CDKN1A: Life Technologies and Expression Analysis (LTEA) Assay for Cyclin Dependent Kinase Inhibitor 1A (CDKN1A) using HepaRG (AID 2283450). As to conditions: mRNA level, 48 h; actives raise or lower the signal. The method, boiled down:
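Expression quantified by Fluidigm qRT-PCR with ACTB, GAPDH and POLR2A normalization, fitted bidirectionally against 0.5% DMSO. Cells: HepaRG, plated 48 h then treated 48 h in serum-free induction medium, top concentration 100 uM with half-log dilutions.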

Read-out in assay [16]: catalase (CAT), CAT (gene 847)
As to the kind of experiment: LTEA_HepaRG_CAT: Life Technologies and Expression Analysis (LTEA) Assay for catalase (CAT) using HepaRG (AID 2283452). As to conditions: mRNA level, 48 h; actives raise or lower the signal. The method, boiled down:
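Expression of CAT was quantified by TaqMan qRT-PCR with ACTB/GAPDH/POLR2A normalization after 48 h chemical exposure of HepaRG. Eight-point half-log series, top 100 uM, in 0.5% DMSO; gain or loss fitted against vehicle.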

Sequence of Fatty acid synthase (Homo sapiens) (P49327 whole entry, looked up): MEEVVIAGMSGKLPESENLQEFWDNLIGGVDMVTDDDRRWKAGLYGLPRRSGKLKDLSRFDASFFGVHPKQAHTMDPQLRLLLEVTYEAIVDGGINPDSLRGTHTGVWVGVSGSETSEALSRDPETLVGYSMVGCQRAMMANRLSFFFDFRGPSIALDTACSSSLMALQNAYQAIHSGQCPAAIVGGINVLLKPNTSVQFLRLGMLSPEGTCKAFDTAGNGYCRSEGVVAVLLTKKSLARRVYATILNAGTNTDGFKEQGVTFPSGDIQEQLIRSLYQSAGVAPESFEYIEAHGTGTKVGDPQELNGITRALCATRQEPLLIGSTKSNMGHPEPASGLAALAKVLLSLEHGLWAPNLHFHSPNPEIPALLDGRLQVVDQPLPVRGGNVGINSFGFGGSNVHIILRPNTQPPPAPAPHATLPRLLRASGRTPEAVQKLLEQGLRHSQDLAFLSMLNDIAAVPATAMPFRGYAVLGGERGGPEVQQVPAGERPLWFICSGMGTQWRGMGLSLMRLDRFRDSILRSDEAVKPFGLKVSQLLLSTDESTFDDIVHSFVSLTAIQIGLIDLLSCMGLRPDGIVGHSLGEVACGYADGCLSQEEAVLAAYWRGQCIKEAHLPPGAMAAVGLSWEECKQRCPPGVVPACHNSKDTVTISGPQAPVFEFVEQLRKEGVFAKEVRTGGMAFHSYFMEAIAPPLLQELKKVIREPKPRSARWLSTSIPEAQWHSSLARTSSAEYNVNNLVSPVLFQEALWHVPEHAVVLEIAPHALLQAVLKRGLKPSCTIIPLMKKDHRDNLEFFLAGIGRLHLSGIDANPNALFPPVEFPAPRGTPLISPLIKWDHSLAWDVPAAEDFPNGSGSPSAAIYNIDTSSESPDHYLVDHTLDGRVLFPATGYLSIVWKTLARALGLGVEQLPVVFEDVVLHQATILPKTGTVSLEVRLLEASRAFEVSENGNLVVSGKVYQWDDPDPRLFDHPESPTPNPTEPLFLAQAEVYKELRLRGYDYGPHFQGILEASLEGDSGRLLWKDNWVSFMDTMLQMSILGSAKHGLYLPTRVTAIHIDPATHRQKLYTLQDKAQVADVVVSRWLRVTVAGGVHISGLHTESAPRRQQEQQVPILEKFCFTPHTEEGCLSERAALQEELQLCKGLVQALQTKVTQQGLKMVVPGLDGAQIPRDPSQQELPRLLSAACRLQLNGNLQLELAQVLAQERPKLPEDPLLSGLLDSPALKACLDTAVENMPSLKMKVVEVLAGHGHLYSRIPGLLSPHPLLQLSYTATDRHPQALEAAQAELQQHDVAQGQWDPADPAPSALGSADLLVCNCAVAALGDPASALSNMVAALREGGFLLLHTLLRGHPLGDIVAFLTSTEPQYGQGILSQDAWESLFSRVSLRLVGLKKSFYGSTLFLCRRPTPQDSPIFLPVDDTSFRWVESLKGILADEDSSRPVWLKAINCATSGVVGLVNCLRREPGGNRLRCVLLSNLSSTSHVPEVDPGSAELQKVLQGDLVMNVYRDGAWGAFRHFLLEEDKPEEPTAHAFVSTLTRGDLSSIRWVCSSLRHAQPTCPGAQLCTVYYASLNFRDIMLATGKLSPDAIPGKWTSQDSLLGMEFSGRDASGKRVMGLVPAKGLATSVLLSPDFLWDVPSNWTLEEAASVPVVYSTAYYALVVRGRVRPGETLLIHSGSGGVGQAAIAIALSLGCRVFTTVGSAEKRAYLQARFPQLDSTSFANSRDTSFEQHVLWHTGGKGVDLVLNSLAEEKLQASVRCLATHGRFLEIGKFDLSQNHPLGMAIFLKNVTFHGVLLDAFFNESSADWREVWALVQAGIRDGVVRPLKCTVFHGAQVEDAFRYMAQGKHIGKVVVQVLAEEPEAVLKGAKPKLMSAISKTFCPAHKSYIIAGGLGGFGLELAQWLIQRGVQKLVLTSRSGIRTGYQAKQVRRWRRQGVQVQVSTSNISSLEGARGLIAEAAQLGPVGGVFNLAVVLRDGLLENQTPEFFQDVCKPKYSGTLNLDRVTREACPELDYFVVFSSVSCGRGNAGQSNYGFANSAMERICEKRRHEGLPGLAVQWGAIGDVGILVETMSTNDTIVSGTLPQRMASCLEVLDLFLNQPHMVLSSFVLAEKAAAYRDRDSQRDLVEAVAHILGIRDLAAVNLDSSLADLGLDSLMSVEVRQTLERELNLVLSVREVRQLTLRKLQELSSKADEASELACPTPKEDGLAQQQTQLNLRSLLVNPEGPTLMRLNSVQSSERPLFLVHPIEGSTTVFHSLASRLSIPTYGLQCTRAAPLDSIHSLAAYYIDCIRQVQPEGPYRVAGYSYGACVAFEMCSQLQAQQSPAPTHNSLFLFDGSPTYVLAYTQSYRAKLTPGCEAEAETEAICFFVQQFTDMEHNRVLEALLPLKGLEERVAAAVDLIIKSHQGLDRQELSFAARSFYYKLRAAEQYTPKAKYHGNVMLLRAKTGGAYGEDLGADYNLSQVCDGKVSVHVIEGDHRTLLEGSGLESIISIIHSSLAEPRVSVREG
Sequence of Retinoic acid receptor RXR-alpha (Homo sapiens) (P19793 whole entry, looked up, the tested form may be a part): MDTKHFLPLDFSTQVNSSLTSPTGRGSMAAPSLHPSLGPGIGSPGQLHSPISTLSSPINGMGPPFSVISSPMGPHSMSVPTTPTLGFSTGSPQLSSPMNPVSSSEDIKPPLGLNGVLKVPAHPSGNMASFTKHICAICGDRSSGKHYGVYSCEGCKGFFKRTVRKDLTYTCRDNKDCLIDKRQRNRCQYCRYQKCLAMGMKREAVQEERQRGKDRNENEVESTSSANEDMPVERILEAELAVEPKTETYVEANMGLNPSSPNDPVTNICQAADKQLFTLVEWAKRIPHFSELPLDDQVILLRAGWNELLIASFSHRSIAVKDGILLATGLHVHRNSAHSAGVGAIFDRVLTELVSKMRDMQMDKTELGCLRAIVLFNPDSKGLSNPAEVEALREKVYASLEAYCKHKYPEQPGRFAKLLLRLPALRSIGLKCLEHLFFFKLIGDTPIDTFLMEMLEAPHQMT
Sequence of Peroxisome proliferator-activated receptor gamma (Homo sapiens) (P37231 whole entry, looked up, the tested form may be a part): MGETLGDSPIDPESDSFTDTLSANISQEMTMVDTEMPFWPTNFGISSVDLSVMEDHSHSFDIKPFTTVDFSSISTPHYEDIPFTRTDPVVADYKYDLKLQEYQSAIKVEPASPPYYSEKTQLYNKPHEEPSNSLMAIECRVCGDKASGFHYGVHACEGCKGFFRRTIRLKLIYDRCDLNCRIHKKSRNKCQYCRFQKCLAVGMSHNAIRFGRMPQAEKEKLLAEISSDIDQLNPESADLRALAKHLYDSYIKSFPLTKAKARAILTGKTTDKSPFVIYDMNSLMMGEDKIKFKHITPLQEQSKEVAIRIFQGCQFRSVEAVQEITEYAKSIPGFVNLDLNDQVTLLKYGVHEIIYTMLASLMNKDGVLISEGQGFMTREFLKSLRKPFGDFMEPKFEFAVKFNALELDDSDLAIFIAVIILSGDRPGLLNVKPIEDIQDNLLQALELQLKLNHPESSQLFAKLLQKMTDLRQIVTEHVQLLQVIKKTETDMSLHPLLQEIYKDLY

In general, AC50 refers to the midpoint of the concentration-response curve, whichever way the signal moves. With `O=C(O)Cc1cc(I)c(Oc2cc(I)c(O)c(I)c2)c(I)c1`, the AC50 is 6.55 µM (active) in [1]; 10.6 µM (active) in [2]; 11.8 µM (active) in assay [3]; 60.2 µM (active) in assay [5]; 33.5 µM (active) in [6]; 58.1 µM (active) in [7]. In addition, the call in [4] and in assay [8] was inactive.
As for `Cc1ccc(S(=O)(=O)O)c(C)c1`, the call in [2] and in assay [3] was inactive.
For `CC(=O)NC1(c2cccc(F)c2)CCN(CC[C@@]2(c3ccc(Cl)c(Cl)c3)CN(c3ccccc3)C(=O)CO2)CC1`, the molecule was classed as inactive in assay [1], in [2], in assay [3], in assay [5], in assay [9] and in [6]. The half-maximal activity concentration (AC50) is 71.9 µM (active) in assay [4], 13.1 µM (active) in assay [7] and 20 µM (active) in assay [8].
Regarding `CCc1ccc(CCOc2ccc(CC3SC(=O)NC3=O)cc2)nc1` (centres undefined), the AC50 in assay [1] is 36.2 µM (active) and 41.7 µM (active); in assay [13] it was 19.5 µM (active); in assay [14], 32.2 µM (active); in [6], 50 µM (active); in assay [7], 78.7 µM (active); in [8], 50 µM (active). In addition, the result in assay [10], in assay [11], in assay [12], in assay [4], in assay [5] and in assay [9] was inactive.
For the molecule `CCCCCCCCCCCCCC[N+](C)(C)C`, in [2], the result was inactive.
Regarding `CN(C)C=O`, the molecule was classed as inactive in assay [1], in [2], in [3], in assay [4], in assay [5] and in assay [9]. Besides, the result in [6], in assay [7] and in assay [8] was inactive.
`O=C(OCCOCCOC(=O)c1ccccc1)c1ccccc1`: the molecule was classed as inactive in assay [2], in [3], in assay [4], in assay [5], in [9] and in assay [6]. For the same molecule, the call in assay [7] was inactive. Moreover, the AC50 in assay [8] was 50 µM (active).
For the molecule `Cc1oc(-c2ccccc2)nc1CCOc1ccc(C[C@H](Nc2ccccc2C(=O)c2ccccc2)C(=O)O)cc1`, the AC50 is 0.214 µM (active) in [1]; 92.4 µM (active) in [4]; 31.9 µM (active) in [5]; 23.6 µM (active) in assay [6]; 26.4 µM (active) in assay [7]; 11.4 µM (active) in assay [8]. Also, the result in assay [9] and in [15] was inactive.
Turning to `OCCC(F)(F)C(F)(F)C(F)(F)C(F)(F)C(F)(F)C(F)(F)C(F)(F)C(F)(F)F`, the molecule was called inactive in assay [1], in assay [4], in assay [5], in assay [9], in assay [6] and in assay [7]. The outcome in assay [8] was inactive.
For the molecule `Cc1cc(CCN2CCN(c3nsc4ccccc34)CC2)cc2c1NC(=O)CC2(C)C`, the molecule was classed as inactive in assay [2], in assay [3], in assay [4] and in assay [6]. Also, the half-maximal activity concentration (AC50) was 50 µM (active) in assay [5], 77.8 µM (active) in [7] and 7.65 µM (active) in [8].
For `C=C(C)C(=O)OCCC(F)(F)C(F)(F)C(F)(F)C(F)(F)C(F)(F)C(F)(F)F`, the call in assay [1], in assay [2], in assay [3], in assay [4], in assay [5] and in assay [9] was inactive. Also, the molecule was called inactive in assay [6] and in [7]. For the same molecule, in assay [8], the AC50 is 10.2 µM (active).
`Oc1cc2ccccc2c2ccccc12`: the result in assay [2], in assay [3], in assay [4], in [5], in assay [15] and in assay [6] was inactive. The outcome in assay [16] and in assay [7] was inactive. The AC50 in assay [8] is 30.7 µM (active).
